Out of some 39,000 compounds screened, about 3,300 (8.5%) were called active. This excerpt belongs to a sample that is enriched for actives.

The subject of the assay is HepG2. Nature of the assay: cytotoxicity call (relative viability < 0.9). Particulars: 10 µM.
On to `CC1=CC(=O)C2=C(C)CCC3C(C)C(=O)OC3C12` (stereo not given), for which the cytotoxicity call was “inactive”. Turning to `Cc1ccc(S(=O)(=O)Nc2ccc3c(c2)C(=O)N([C@@H](C)CO)C[C@H](C)[C@H](CN(C)C(=O)Nc2cccc4ccccc24)O3)cc1`, the cytotoxicity call was “inactive”. For `C[C@H](CO)N1C[C@H](C)[C@H](CN(C)Cc2ccc(C(F)(F)F)cc2)Oc2ccc(NS(=O)(=O)c3ccc(Cl)cc3)cc2CC1=O` the value was “active”; for `CC1(C)S[C@H]2[C@@H](NC(=O)[C@@H](N)c3ccccc3)C(=O)N2[C@@H]1C(=O)O`, “active”; for `CNCC(=O)O`, “inactive”. For `C[C@@H]1CCCCO[C@@H](CN(C)Cc2ccc(C(F)(F)F)cc2)[C@H](C)CN([C@@H](C)CO)C(=O)c2cc(NC(=O)Nc3ccc(F)cc3)ccc2O1` the value was “inactive”. For the compound `C[C@@H]1CN([C@H](C)CO)C(=O)c2cc(NC(=O)CCC(F)(F)F)ccc2O[C@@H](C)CCCCO[C@H]1CN(C)Cc1ccc(Cl)c(Cl)c1`, the cytotoxicity call was “active”. On to `C[C@@H]1CN([C@H](C)CO)C(=O)c2cccc(NC(=O)c3ccncc3)c2O[C@@H]1CN(C)Cc1ccc(-c2ccccc2)cc1`, for which the cytotoxicity call was “inactive”. For `C[C@@H]1CCCCO[C@@H](CN(C)Cc2ccc3c(c2)OCO3)[C@@H](C)CN([C@H](C)CO)C(=O)c2cc(NC(=O)Nc3ccc4c(c3)OCO4)ccc2O1` the value was “inactive”; for `NC(=O)CCN1C(=O)c2ccccc2C1=O`, “inactive”. For `COC[C@@H]1c2nnn(C)c2CCN1S(=O)(=O)c1cn(C)cn1` the value was “inactive”; for `COC(=O)[C@@H]1[C@@H](c2ccc(OC)cc2)[C@H](C(=O)OC)S(=O)(=O)CS1(=O)=O`, “active”; for `C[C@@H]1CN([C@@H](C)CO)C(=O)Cc2cc(NC(=O)C3CC3)ccc2O[C@H]1CN(C)C(=O)Nc1ccccc1`, “inactive”.

On to `C[C@@H]1CN([C@@H](C)CO)C(=O)c2cc(NC(=O)Nc3ccccc3)ccc2O[C@H]1CN(C)Cc1ccc(Cl)c(Cl)c1`, for which the cytotoxicity call is “active”. Regarding `Cc1ccc(S(=O)(=O)N(C)C[C@H]2Oc3cc(C#Cc4ccncc4)ccc3S(=O)(=O)N([C@@H](C)CO)C[C@@H]2C)cc1`, the cytotoxicity call was “active”. For `CC(C)c1nc2cc3sc(C(C)C)nc3cc2s1` the value was “inactive”; for `CCNC(=O)c1csc(N)n1`, “inactive”. On to `COc1ccc(NC(=O)Nc2ccc3c(c2)CC(=O)N([C@@H](C)CO)C[C@@H](C)[C@@H](CN(C)CC2CCCCC2)O3)cc1`, for which the cytotoxicity call is “inactive”. For `O=C(C[C@H]1C[C@@H]2c3cc(NC(=O)c4ccc5c(c4)OCO5)ccc3O[C@@H]2[C@@H](CO)O1)NCC(F)(F)F` the value was “inactive”; for `Clc1ccc2nncn2n1`, “inactive”; for `NNC(=S)Nc1cccc(F)c1`, “inactive”. For `COc1ccc(S(=O)(=O)N(C)C[C@H]2Oc3ccc(NS(=O)(=O)c4cccs4)cc3C(=O)N([C@@H](C)CO)C[C@H]2C)cc1` the value was “inactive”. For `Cc1noc(C)c1S(=O)(=O)N(C)C[C@@H]1OCc2cnnn2CCCC(=O)N([C@@H](C)CO)C[C@H]1C` the value was “inactive”; for `CC(C)NC(=O)[C@@H]1c2ccccc2C(=O)N(Cc2cc(F)cc(C(F)(F)F)c2)[C@H]1c1ccc(CO)cc1`, “inactive”; for `CN1CCN([C@H](CNC(=O)C(=O)NCCN2CCOCC2)c2ccc(N(C)C)cc2)CC1`, “inactive”.

As to `C[C@@H]1CCCCO[C@@H](CN(C)C(=O)CCC(F)(F)F)[C@@H](C)CN([C@H](C)CO)C(=O)c2cc(NC(=O)Cc3ccccc3)ccc2O1`, the cytotoxicity call is “inactive”.

Regarding `COc1ccc(S(=O)(=O)Nc2cccc3c2O[C@@H](CN(C)S(=O)(=O)c2cccs2)[C@@H](C)CN([C@H](C)CO)C3=O)cc1`, the cytotoxicity call is “inactive”. For `C[C@H]1CCCCO[C@@H](CN(C)CC2CCCCC2)[C@@H](C)CN([C@@H](C)CO)C(=O)c2cc(NC(=O)c3ccccc3)ccc2O1` the value was “inactive”; for `C[C@H](CO)N1C[C@H](C)[C@H](CN(C)S(C)(=O)=O)Oc2ccc(NS(=O)(=O)c3ccccc3)cc2C1=O`, “inactive”; for `CN1CCCN=C1C=Cc1cccs1.O=C(O)c1cc2ccccc2c(Cc2c(O)c(C(=O)O)cc3ccccc23)c1O`, “inactive”. As to `CC1(C)CC[C@]2(C(=O)O[C@H]3O[C@@H](CO)[C@@H](O)[C@@H](O)[C@@H]3O)CC[C@]3(C)C(=CC[C@H]4[C@@]5(C)C[C@@H](O)[C@H](O[C@H]6O[C@H](C(=O)O)[C@@H](O)[C@@H](O)[C@@H]6O)C(C)(C)[C@@H]5CC[C@]43C)[C@@H]2C1`, the cytotoxicity call was “inactive”. For `C[C@@H]1CN([C@@H](C)CO)C(=O)c2cc(NC(=O)Nc3cccc4ccccc34)ccc2O[C@H]1CN(C)S(=O)(=O)c1ccc(Cl)cc1` the value was “inactive”; for `C[C@H]1CN([C@@H](C)CO)C(=O)c2cc(NC(=O)Cc3cn(C)c4ccccc34)ccc2O[C@H]1CN(C)C(=O)Nc1ccc(C(F)(F)F)cc1`, “inactive”. For `Cc1cc(=O)[n+]2cccc(O)c2[nH]1` the value was “inactive”; for `C[C@@H]1CN([C@H](C)CO)S(=O)(=O)c2ccc(C#Cc3ccccc3F)cc2O[C@@H]1CN(C)CC1CCOCC1`, “inactive”. For `CC1(C)C=Cc2cc3ccc(=O)oc3cc2O1` the value was “inactive”.

Consider `C[C@@H]1CCCCO[C@@H](CN(C)C(=O)Cc2ccccc2)[C@@H](C)CN([C@@H](C)CO)C(=O)c2cc(NC(=O)Nc3ccc(F)cc3)ccc2O1`, for which the cytotoxicity call was “inactive”. For `COC(=O)[C@@H]1C(=O)NC[C@H]1c1ccccc1` the value was “inactive”; for `C[C@@H]1CN([C@@H](C)CO)C(=O)c2cccc(NC(=O)Nc3ccc(C(F)(F)F)cc3)c2O[C@@H]1CN(C)C(=O)Nc1ccccc1`, “inactive”.
